Laboratory results published in PubChem BioAssay (EPA / NIEHS).
Results filed as inconclusive are left out. Active and inactive are the calls of the source. The calls were made as follows, unless noted: active = hit-call score of the fitted dose curve at least 0.9, where 1 is the maximum; inactive = score below 0.9.

How the values were obtained:
[1] = ATG_TCF_b_cat_CIS: Attagene CIS-FACTORIAL HepG2 Assay for human T-Cell-Factor with beta-catenin (TCF/b-cat) (AID 2282965); conditions: HepG2 TCF/beta-catenin cis-reporter transcription, actives raise or lower the signal
Summary of the method: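 In this cis-format system, transfected HepG2 cells report endogenous transcription factor activity. Readout after 24 h exposure is reporter transcript abundance from RT-PCR and capillary electrophoresis, analysed for gain or loss of signal versus DMSO.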

[2] = ATG_TAL_CIS: Attagene CIS-FACTORIAL HepG2 Assay for human TAL Basal Promoter (AID 2282966); conditions: HepG2 Attagene cis-factorial TAL promoter reporter; actives raise or lower the signal;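 also: background control endpoint measuring basal TAL promoter reporter mRNA not a specific factor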
Summary of the method: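 Background-control endpoint: basal TAL promoter reporter transcripts in transiently transfected HepG2, measured 24 h after dosing. Read-out by RT-PCR with fluorescent primer extension and capillary electrophoresis; gain or loss of signal fitted relative to DMSO.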

[3] = ATG_TGFb_CIS: Attagene CIS-FACTORIAL HepG2 Assay for human Transforming Growth Factor (TGF) (AID 2282967); conditions: HepG2 Attagene CIS TGFb reporter, mRNA transcription; actives raise or lower the signal
Summary of the method: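 Transcript-level reporter readout: HepG2 transfectants, 24 h exposure, RNA to cDNA, reporter-specific PCR, fluorescent primer extension, capillary sizing against ROX standards. Gain- or loss-of-signal relative to DMSO.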

[4] = ATG_VDRE_CIS: Attagene CIS-FACTORIAL HepG2 Assay for human Vitamin D Receptor Element (VDRE) (AID 2282968); conditions: HepG2 VDRE cis-reporter transcription, actives raise or lower the signal
Summary of the method: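 Steps: transfect HepG2 with multiple reporter transcription units; dose chemicals 24 h; isolate RNA; RT-PCR; label with 6-FAM primer extension; HpaI digest; capillary electrophoresis. Curves fitted both directions against DMSO.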

[5] = molecular target: Estrogen receptor (Homo sapiens) (UniProt P03372); assay: ATG_ERa_TRANS: Attagene TRANS-FACTORIAL HepG2 Assay for human Estrogen Receptor alpha (ERa) (AID 2282970; active = hit-call score of the fitted dose curve at least 0.9, where 1 is the maximum); conditions: HepG2 Attagene TRANS ERa GAL4 reporter, mRNA
Estrogen receptor (Homo sapiens), sequence (P03372 whole entry, looked up, the tested form may be a part): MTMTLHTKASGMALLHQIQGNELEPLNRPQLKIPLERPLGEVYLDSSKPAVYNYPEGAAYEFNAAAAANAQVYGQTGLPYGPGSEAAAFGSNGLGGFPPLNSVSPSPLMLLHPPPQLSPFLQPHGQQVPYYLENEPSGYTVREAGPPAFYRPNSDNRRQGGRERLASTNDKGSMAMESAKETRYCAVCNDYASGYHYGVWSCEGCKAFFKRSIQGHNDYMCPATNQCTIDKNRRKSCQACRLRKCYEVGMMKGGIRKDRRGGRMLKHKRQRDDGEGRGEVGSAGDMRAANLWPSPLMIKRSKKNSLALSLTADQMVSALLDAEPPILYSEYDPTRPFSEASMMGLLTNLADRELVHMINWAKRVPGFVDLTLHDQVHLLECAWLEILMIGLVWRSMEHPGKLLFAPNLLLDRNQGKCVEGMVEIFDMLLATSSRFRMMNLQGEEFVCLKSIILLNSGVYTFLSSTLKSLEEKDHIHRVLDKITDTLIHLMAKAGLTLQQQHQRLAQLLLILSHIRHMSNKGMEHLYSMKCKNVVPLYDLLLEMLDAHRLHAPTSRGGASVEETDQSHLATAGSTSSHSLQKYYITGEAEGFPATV
Summary of the method: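 Reporter transcripts were measured 24 h after dosing by RT-PCR with fluorescent primer extension and capillary electrophoresis. The system is transiently transfected HepG2 expressing exogenous NR-Gal4 chimeras driving GAL4-UAS reporters; DMSO is the baseline.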

[6] = molecular target: Steroid hormone receptor ERR1 (Homo sapiens) (UniProt P11474); assay: ATG_ERRa_TRANS: Attagene TRANS-FACTORIAL HepG2 Assay for human Estrogen-Related Receptor alpha (ERRa) (AID 2282971; active = hit-call score of the fitted dose curve at least 0.9, where 1 is the maximum); conditions: HepG2 Attagene TRANS reporter, ERRa transactivation
Steroid hormone receptor ERR1 (Homo sapiens), sequence (P11474 whole entry, looked up, the tested form may be a part): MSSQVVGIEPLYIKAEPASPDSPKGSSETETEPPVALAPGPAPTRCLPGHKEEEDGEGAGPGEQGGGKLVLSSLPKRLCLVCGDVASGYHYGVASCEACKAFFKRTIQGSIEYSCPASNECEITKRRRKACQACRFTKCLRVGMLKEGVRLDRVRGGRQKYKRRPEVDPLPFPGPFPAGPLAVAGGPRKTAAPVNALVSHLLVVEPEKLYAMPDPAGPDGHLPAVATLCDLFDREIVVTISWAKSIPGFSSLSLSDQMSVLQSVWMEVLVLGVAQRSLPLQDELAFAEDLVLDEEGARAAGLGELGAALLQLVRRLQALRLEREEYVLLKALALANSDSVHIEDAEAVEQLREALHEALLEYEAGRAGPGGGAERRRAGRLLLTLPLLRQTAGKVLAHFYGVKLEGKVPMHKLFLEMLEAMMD
Summary of the method: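 Reporter transcripts from ERRa-Gal4 chimera activity measured in transiently transfected human HepG2 cells 24 hours after dosing, using RT-PCR with 6-FAM primer extension, HpaI digestion and capillary electrophoresis; DMSO is baseline.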

[7] = molecular target: X-box-binding protein 1 (Homo sapiens) (UniProt P17861); assay: ATG_Xbp1_CIS: Attagene CIS-FACTORIAL HepG2 Assay for human X-box Binding Protein 1 (XBP1) (AID 2282972); conditions: HepG2 XBP1 cis-element reporter, Attagene multiplex; actives raise or lower the signal
X-box-binding protein 1 (Homo sapiens), sequence (P17861 whole entry, looked up): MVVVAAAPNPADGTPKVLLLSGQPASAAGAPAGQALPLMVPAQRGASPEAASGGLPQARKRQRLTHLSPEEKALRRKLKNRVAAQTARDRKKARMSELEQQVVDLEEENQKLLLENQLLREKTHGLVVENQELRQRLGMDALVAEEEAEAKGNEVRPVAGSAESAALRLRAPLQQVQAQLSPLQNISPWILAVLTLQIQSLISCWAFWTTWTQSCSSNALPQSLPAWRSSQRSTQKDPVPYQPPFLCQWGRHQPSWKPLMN
Summary of the method: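 Reporter transcripts were quantified by RT-PCR with fluorescent primer extension and capillary electrophoresis after 24 h chemical exposure. Cells: transiently transfected HepG2 carrying cis-regulated reporter constructs; data fitted bidirectionally relative to DMSO.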

[8] = ATG_M_19_TRANS: Attagene TRANS-FACTORIAL HepG2 Assay for M19 Transcription Factor (Internal Marker) (AID 2282974; active = hit-call score of the fitted dose curve at least 0.9, where 1 is the maximum); conditions: HepG2 Attagene TRANS-FACTORIAL M19 internal marker reporter
Summary of the method: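 Multiplexed TRANS format: HepG2 liver cells bearing transient GAL4-UAS reporter units, chemical treatment 24 h, reporter transcripts quantified by RT-PCR plus capillary electrophoresis. DMSO defines baseline.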

[9] = ATG_GAL4_TRANS: Attagene TRANS-FACTORIAL HepG2 Assay for GAL4 (Internal Marker) (AID 2282976; active = hit-call score of the fitted dose curve at least 0.9, where 1 is the maximum); conditions: HepG2 Attagene TRANS GAL4 internal marker reporter
Summary of the method: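 In transfected human HepG2 liver cells dosed 24 h, GAL4 reporter mRNA serves as a baseline marker. Detection by RT-PCR with fluorescent capillary electrophoresis, activity fitted upward relative to DMSO.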

[10] = molecular target: Nuclear receptor subfamily 1 group I member 3 (Homo sapiens) (UniProt Q14994); assay: ATG_CAR_TRANS: Attagene TRANS-FACTORIAL HepG2 Assay for human Constitutive Androstane Receptor (CAR) (AID 2282969; active = hit-call score of the fitted dose curve at least 0.9, where 1 is the maximum;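 also: activators raise reporter mRNA above DMSO so AC50 marks induction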); conditions: HepG2 Attagene TRANS-FACTORIAL CAR reporter
Nuclear receptor subfamily 1 group I member 3 (Homo sapiens), sequence (Q14994 whole entry, looked up, the tested form may be a part): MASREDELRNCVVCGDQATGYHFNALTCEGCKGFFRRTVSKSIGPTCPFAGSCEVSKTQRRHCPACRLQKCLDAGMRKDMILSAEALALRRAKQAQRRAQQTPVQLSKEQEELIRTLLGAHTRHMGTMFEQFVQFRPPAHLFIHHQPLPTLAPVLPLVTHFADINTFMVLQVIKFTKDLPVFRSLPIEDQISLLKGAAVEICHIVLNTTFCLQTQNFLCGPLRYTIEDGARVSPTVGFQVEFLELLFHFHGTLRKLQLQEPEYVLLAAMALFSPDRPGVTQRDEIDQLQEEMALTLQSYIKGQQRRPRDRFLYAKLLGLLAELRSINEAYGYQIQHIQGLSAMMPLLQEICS
Summary of the method: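 Steps: transient transfection of HepG2 with multiple GAL4-UAS reporter units; 24 h compound incubation; RNA isolation, RT-PCR, 6-FAM primer extension, HpaI digest; capillary electrophoresis. Gain-of-signal relative to DMSO negative control.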

Measured: AC50

OCC(O)CC(F)(F)C(F)(F)C(F)(F)C(F)(F)F (stereo unspecified)
active: [5] 70.8 µM
not listed: [8] | [9] | [10]
inactive: all other assays above

COC(=O)c1ccc(C=O)cc1
not listed: [10]
inactive: all other assays above

Cc1ccc(O)c(-n2nc3ccccc3n2)c1
inactive: [1] | [2] | [3] | [4] | [10]
active: [5] 13.4 µM

O=C(Cl)C(F)(F)C(F)(F)C(F)(F)C(F)(F)C(F)(F)C(F)(F)C(F)(F)F
inactive: [1] | [2] | [3] | [4] | [7]
active: [5] 53.1 µM

O=C(O)CCC(F)(F)C(F)(F)C(F)(F)F
not listed: [5] | [7] | [8]
inactive: all other assays above

CCOC(=O)CCC(C)=O
not listed: [6] | [10]
inactive: all other assays above

Cc1ccc([N+](=O)[O-])c(C)c1
not listed: [5] | [8] | [9]
inactive: all other assays above

O=C=NCc1cccc(CN=C=O)c1
inactive: [1] | [2] | [3] | [4] | [10] | [9]

FC(F)(F)C(F)(F)C(F)(F)C(F)(F)C(F)(F)C(F)(F)CC[Si](Cl)(Cl)Cl
not listed: [8] | [10]
inactive: all other assays above

CCCCC(CC)COC(=O)c1ccc(N(C)C)cc1 (stereo unspecified)
active: [5] 5.75 µM
inactive: [1] | [2] | [3] | [4] | [10]

OCCCC(F)(F)C(F)(F)C(F)(F)C(F)(F)C(F)(F)C(F)(F)C(F)(F)C(F)(F)F
active: [1] 28.9 µM | [5] 10.9 µM
inactive: [2] | [3] | [4] | [6] | [7]

CN(C)C(C)(C)CO
not listed: [6] | [10]
inactive: all other assays above

NS(=O)(=O)C(F)(F)C(F)(F)C(F)(F)C(F)(F)C(F)(F)C(F)(F)F
active: [3] 54.4 µM | [4] 36.4 µM | [5] 13.9 µM
inactive: [1] | [2] | [10] | [7]

Cc1ccc(S(=O)(=O)C(I)I)cc1
inactive: [2] | [3] | [5]
active: [1] 8.97 µM | [4] 9.01 µM

NC(=O)C(F)(F)C(F)(F)C(F)(F)C(F)(F)C(F)(F)C(F)(F)C(F)(F)F
active: [5] 9.95 µM
not listed: [9] | [10]
inactive: all other assays above

CC(C)CCCC(C)CCO (stereo unspecified)
not listed: [6] | [10]
inactive: all other assays above

Cc1cc(C)c(O)c(C(C)(C)C)c1
active: [4] 25.9 µM
not listed: [6] | [8] | [9]
inactive: all other assays above

CC1CCCCC1
not listed: [5] | [6] | [8]
inactive: all other assays above

O=S(=O)(O)c1ccc(Cl)cc1
not listed: [6] | [8]
inactive: all other assays above

CCCCCCCCCCCC(=O)Cl
inactive: [2] | [3] | [4] | [5] | [7]
active: [1] 161 µM

CC(C)CC=C(C=O)c1ccccc1
active: [5] 21.5 µM
not listed: [10]
inactive: all other assays above

CC(C)Nc1ccc(NC(C)C)c2c1C(=O)c1ccccc1C2=O
active: [4] 0.417 µM
not listed: [6] | [7] | [8]
inactive: all other assays above

CCOC(=O)CC(=O)C(F)(F)C(F)(F)F
not listed: [7] | [10]
inactive: all other assays above

Nc1cc([N+](=O)[O-])cc(Cl)c1O
not listed: [6] | [10]
inactive: all other assays above

Brc1nc2ccccc2s1
not listed: [6] | [10]
inactive: all other assays above

CN1CN(C)CN(C)C1
inactive: [1] | [2] | [3] | [4] | [10]
active: [7] 169 µM

CC1=CCC(=O)O1
inactive: [1] | [2] | [3] | [4] | [10] | [6]

O=C(Cl)C(F)(F)C(F)(F)C(F)(F)C(F)(F)C(F)(F)C(F)(F)F
not listed: [8] | [10]
inactive: all other assays above

CCc1cccc(C)c1N(C(=O)C(=O)O)C(C)COC (stereo unspecified)
not listed: [6] | [10]
inactive: all other assays above

CC1=CCC2C(=O)OC(=O)C2C1 (stereo unspecified)
not listed: [5] | [6] | [9]
inactive: all other assays above

O=C(F)C1(F)C(F)(F)C(F)(F)C(F)(F)C(F)(F)C1(F)F
not listed: [9] | [10]
inactive: all other assays above

OCCCCl
not listed: [5]
inactive: all other assays above

C=CCOC(=O)CC(C)C
not listed: [6] | [10]
inactive: all other assays above

CCOC(C=C(C)CCC=C(C)C)OCC
active: [4] 49.7 µM
not listed: [10]
inactive: all other assays above

CCCCCCCCn1sc(Cl)c(Cl)c1=O
not listed: [6] | [7] | [8]
inactive: all other assays above

CCc1cc(Cc2cc(CC)c(N)c(CC)c2)cc(CC)c1N
inactive: [3] | [10] | [5]
active: [1] 33.4 µM | [2] 53.4 µM | [4] 11.6 µM | [7] 38.3 µM

CCN(CC)c1ccc(C=O)cc1
active: [4] 163 µM
not listed: [6] | [8] | [9]
inactive: all other assays above

O=C1c2ccccc2C(=O)c2c(Cl)cccc21
active: [5] 2.88 µM
not listed: [3] | [10]
inactive: all other assays above

Oc1ccc2c(c1)CCC2
inactive: [1] | [2] | [4] | [6] | [9]
active: [5] 22.6 µM

CCOC(OCC)OCC
inactive: [1] | [2] | [3] | [4] | [7] | [9]

NC(=O)C(F)(F)C(F)(F)C(F)(F)F
inactive: [1] | [2] | [3] | [4] | [7]

CC1=CC2C3C=CC(C3)C2C1C (stereo unspecified)
active: [4] 1.81 µM
inactive: [1] | [2] | [5] | [6] | [7]

OCC(F)(F)C(F)(F)C(F)(F)C(F)(F)C(F)(F)C(F)(F)CO
active: [5] 0.0538 µM
inactive: [1] | [2] | [3] | [4] | [8]

O=C(O)C(F)(F)C(F)(F)C(F)(F)C(F)(F)C(F)(F)C(F)(F)C(F)F
inactive: [1] | [2] | [3] | [4] | [9]
active: [5] 41.4 µM

NC(O)(C(F)(F)F)C(F)(F)F
inactive: [1] | [2] | [3] | [4] | [7] | [9]

COc1ccccc1C=O
not listed: [6] | [10]
inactive: all other assays above

CCCCCCCC/C=C\CCCCCCCC(=O)N(C)CC(=O)O
inactive: [1] | [2] | [3] | [4] | [5] | [8]

O=c1[nH]cccc1O
not listed: [5] | [10]
inactive: all other assays above

COCCOCCC[Si](C)(O[Si](C)(C)C)O[Si](C)(C)C
active: [1] 33.4 µM | [4] 2.56 µM | [7] 2.99 µM
inactive: [2] | [3] | [8]

CC(C)(C)c1cc(CCC(=O)OCC(COC(=O)CCc2cc(C(C)(C)C)c(O)c(C(C)(C)C)c2)(COC(=O)CCc2cc(C(C)(C)C)c(O)c(C(C)(C)C)c2)COC(=O)CCc2cc(C(C)(C)C)c(O)c(C(C)(C)C)c2)cc(C(C)(C)C)c1O
active: [5] 21.8 µM
inactive: [1] | [2] | [4] | [10] | [7]

O=C1c2c(O)ccc(Nc3ccc(CCO)cc3)c2C(=O)c2c([N+](=O)[O-])ccc(O)c21
inactive: [1] | [2] | [3] | [10] | [5]

O=C(O)C(F)(F)C(F)(F)C(F)(F)C(=O)O
inactive: [1] | [2] | [3] | [4] | [5] | [8]

O=C(O)C(F)(F)C(F)(F)C(F)(F)OC(F)(F)F
not listed: [3] | [5] | [6]
inactive: all other assays above

O=C1C=CC(=O)N1c1ccc(Cc2ccc(N3C(=O)C=CC3=O)cc2)cc1
active: [2] 56.8 µM | [3] 41.6 µM | [7] 42.6 µM
inactive: [1] | [4] | [8] | [9]

NC(=O)C(F)(F)C(F)(F)C(F)(F)C(F)F
not listed: [6] | [8] | [10]
inactive: all other assays above
